Screens as filed in PubChem BioAssay.
HT1080 IDH1KD tx = HT-1080 IDH1 knockdown cell toxicity (counter line). HT-1080 IDH1 knockdown viability, ATP luminescence, 48 h. Potency, µM (titrated, usually from 46.1 µM), for inactives: at the top dose activity, negative = toxicity, usual class: cytotoxic. 360,000 tested, 2% active;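 further: potency means the concentration at half of the fitted maximal effect; 0% = DMSO wells and -100% = cell-free medium wells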
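Luminescent ATP read-out (CellTiter-Glo, 10 min at room temperature) after 48 h compound exposure at 37 °C gave viability of IDH1-knockdown HT-1080 cells. Activity was normalised to DMSO and cell-free wells, then fitted as concentration-response curves.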
IL1B secr inh = inhibitors of inflammasome signaling (IL-1 beta secretion); THP-1 LPS/ATP IL-1B secretion, AlphaLISA, 16 h; active compounds read low; activity change, % at 57.5 µM; 360,000 tested, 4.7% active; AID 743279; in the data active means activity change below about -50%; inconclusive means mostly about -30% to -49%
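THP-1 cells pretreated 1 hr with compounds (up to 57.5 uM final), then stimulated with LPS (250 ng/mL final) plus ATP (1.25 mM final); secreted IL-1B measured by AlphaLISA after 16 hr, decreased signal indicating inhibition.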
DT40 TDP1 no CPT = qHTS for Inhibitors of human tyrosyl-DNA phosphodiesterase 1 (TDP1): qHTS in cells in absence of CPT; DT40 Tdp1-/- hTDP1 cells, no CPT, ATP luminescence, 48 h; Potency, µM (titrated, usually from 46.2 µM), for inactives: top-dose activity change, negative = growth inhibition, hits mostly inhibitors; 420,000 tested, 15% active; further: potency means the concentration at half of the fitted maximal effect; nearly all actives have a fitted effect of over 55% in size
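Luminescent ATP content (CellTiter-Glo) served as the growth readout. Knockout chicken DT40 cells expressing human TDP1 were exposed to compounds without camptothecin for a minimum 48 hr at 37 °C.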
DT40 TDP1 CPT = DT40-hTDP1 cell growth loss with CPT | chicken DT40 Tdp1-/-;hTDP1 cells + 20 nM CPT, ATP luminescence, 48 h | Potency, µM (titrated, usually from 46.2 µM), inactives show at the top dose activity change, negative = growth inhibition, most hits filed as inhibitors | 420,000 tested, 12% active | AID 686979; further: potency means the concentration at half of the fitted maximal effect; nearly all actives have a fitted effect of over 55% in size
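Chicken DT40 Tdp1-/- cells complemented with human TDP1, 400 cells/well, exposed to compounds plus 20 nM camptothecin for at least 48 h at 37 C; viability read as ATP content by CellTiter-Glo luminescence.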
HT1080NT lethal = kills 2HG-producing HT-1080-NT fibrosarcoma cells | 360,000 tested, 1.6% active | Potency, µM (doses to about 46.1 µM), for inactives: at the top dose activity, negative = less viability, actives largely listed as cytotoxic | HT-1080-NT fibrosarcoma viability, CellTiter-Glo ATP luminescence, 48 h;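 further: NT is the 2HG producing partner of a matched IDH1 knockdown line; potency means the concentration at half of the fitted maximal effect; 0% = DMSO-treated cells and -100% = media-only wells without cells; nearly all actives have a fitted effect of over 55% in size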
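A 48-hour cytotoxicity screen used HT-1080-NT cells plated 2 hours before compound delivery. ATP-based CellTiter-Glo luminescence measured viability, normalized to DMSO and no-cell controls.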
* = called active by the depositor; ! = not active in a repeat; [ ] = another dose, or the depositor's remark. A selection: hits, their analogues and other compounds. The true share with any hit is near 19%. Unless noted, the call rests on the fitted dose curve; in most records, active means well fitted curve in the direction sought with a large enough effect; inconclusive means small, poorly fitted or top-dose-only effect, or another doubt; inactive means no such curve, though single readings can be large; an effect the other way counts as inactive or inconclusive. Unless noted, on the % scale 0 is the no-effect control and ±100 the full control effect.

`COC(=O)c1cc(NC(=O)Cc2coc3cc(OC)ccc23)cc(C(=O)OC)c1` gave HT1080 IDH1KD tx -30%, IL1B secr inh -16, DT40 TDP1 no CPT inconclusive, DT40 TDP1 CPT 23µM* and HT1080NT lethal 2%.
Screening CCN(CC)CCNC(=S)Nc1ccc2nc(N3CCOCC3)cc(C)c2c1 returned HT1080 IDH1KD tx 0%, IL1B secr inh inconclusive, DT40 TDP1 no CPT -27%, DT40 TDP1 CPT inconclusive and HT1080NT lethal -7%.
Cc1cccc2nc(-c3cccc(NC(=O)Cc4ccccc4)c3)cn12 was read as HT1080 IDH1KD tx 14%, IL1B secr inh inconclusive, DT40 TDP1 no CPT inconclusive, DT40 TDP1 CPT inconclusive and HT1080NT lethal 5%.
For CCOCCCn1c(SCc2ccccc2)nnc1-c1ccncc1 the results were HT1080 IDH1KD tx 17%, IL1B secr inh -3, DT40 TDP1 no CPT -15%, DT40 TDP1 CPT 7% and HT1080NT lethal 16%.
`Cc1ccc(S(=O)(=O)N2CCOC2CNC(=O)C(=O)NCCCc2ccccc2)cc1` (centres undefined) gave HT1080 IDH1KD tx -15%, IL1B secr inh 6, DT40 TDP1 no CPT 18µM*, DT40 TDP1 CPT inconclusive and HT1080NT lethal -18%.
`O=C(CCCCCn1c(=O)c2sccc2n(CC(=O)Nc2cccc(Cl)c2)c1=O)NCc1ccc2c(c1)OCO2` gave DT40 TDP1 no CPT 15µM* and DT40 TDP1 CPT inconclusive.
`COc1ccc(NC(=S)Nc2ccccc2)cc1` gave HT1080 IDH1KD tx 10%, IL1B secr inh -16, DT40 TDP1 no CPT inconclusive, DT40 TDP1 CPT inconclusive and HT1080NT lethal 3%.
Screening O=C(O)C1=C[C@H](c2ccc(F)cc2)C[C@H](OCCCCO)O1 returned HT1080 IDH1KD tx -2%, IL1B secr inh -8, DT40 TDP1 no CPT 0%, DT40 TDP1 CPT -7% and HT1080NT lethal -1%.
For O=C1[C@H]2[C@H](C=CC[C@H]2C(=O)N2CCN(c3ccccc3)CC2)CCN1Cc1ccc(Cl)c(Cl)c1 the results were HT1080 IDH1KD tx -5%, IL1B secr inh -51*, DT40 TDP1 no CPT 18µM*, DT40 TDP1 CPT 16µM* and HT1080NT lethal 0%.
Screening COC(=O)C1=C(C)N(Cc2ccccc2)C(=NCc2ccc(OC)cc2)N[C@H]1c1ccccc1 returned HT1080 IDH1KD tx inconclusive, IL1B secr inh -52*, DT40 TDP1 no CPT 8.2µM*, DT40 TDP1 CPT 7.3µM* and HT1080NT lethal -21%.
`COc1ccc(OCCNC(=S)Nc2cccc3ccccc23)cc1` gave HT1080 IDH1KD tx inconclusive, IL1B secr inh 0, DT40 TDP1 no CPT 23µM*, DT40 TDP1 CPT -21% and HT1080NT lethal -1%[9.24 µM].
For COc1ccc(N2CC(C(=O)N(CC(C)C)c3c(N)n(Cc4ccccc4)c(=O)[nH]c3=O)CC2=O)c(OC)c1 (centres undefined) the results were HT1080 IDH1KD tx 5%, IL1B secr inh 14, DT40 TDP1 no CPT -16%, DT40 TDP1 CPT -5% and HT1080NT lethal 5%.
For CC(=O)Nc1ccc(S(=O)(=O)NCC(=O)NC(C)c2ccc(S(N)(=O)=O)cc2)cc1 (centres undefined) the results were HT1080 IDH1KD tx 12%, IL1B secr inh 13, DT40 TDP1 no CPT 4%, DT40 TDP1 CPT 1% and HT1080NT lethal 20%.
CC(C)Sc1ncc(Cl)c(C(=O)Nc2ccc(S(=O)(=O)N3CCCCC3)cc2)n1 was read as DT40 TDP1 no CPT 18µM* and DT40 TDP1 CPT 18µM*.
Screening O=c1c2sc3nc(N4CCOCC4)c4c(c3c2ncn1C(c1ccccc1)c1ccccc1)CCCC4 returned HT1080 IDH1KD tx 11%, IL1B secr inh 28, DT40 TDP1 no CPT inconclusive, DT40 TDP1 CPT inconclusive and HT1080NT lethal 0%.
For CCNc1nc(NCC)nc(N/N=C/c2ccc(Br)cc2)n1 the results were HT1080 IDH1KD tx -4%, IL1B secr inh inconclusive, DT40 TDP1 no CPT inconclusive, DT40 TDP1 CPT -29% and HT1080NT lethal -11%.
For CC(=O)Nc1ccc(C(=O)N2CCCCC2c2cc(C(=O)NCc3ccc(F)cc3)no2)cc1 (centres undefined) the results were HT1080 IDH1KD tx 2%, IL1B secr inh -13, DT40 TDP1 no CPT -19%, DT40 TDP1 CPT -4% and HT1080NT lethal 19%.
`CCN(CC)CCNC(=O)c1ccc(Cn2c(SCc3ccccc3)nc3cccnc32)cc1` gave DT40 TDP1 no CPT -26% and DT40 TDP1 CPT -23%.
Screening O=C(Nc1ccc(Br)cc1F)N1CC=C(c2c[nH]c3ccccc23)CC1 returned DT40 TDP1 no CPT 0.58µM* and DT40 TDP1 CPT 0.65µM*.
`N#Cc1ccccc1OCC(=O)NCC(c1cccs1)N1CCOCC1` (centres undefined) gave HT1080 IDH1KD tx -6%, IL1B secr inh 30, DT40 TDP1 no CPT 10%, DT40 TDP1 CPT -3% and HT1080NT lethal -8%.
`COc1ccccc1N1CCN(S(=O)(=O)c2c(C)sc3ncn(CC(=O)N(C)c4ccc(C(C)C)cc4)c(=O)c23)CC1` gave DT40 TDP1 no CPT inconclusive and DT40 TDP1 CPT 13µM*.
`CC(C)[C@@H](C)/C=C/[C@@H](C)[C@H]1CC[C@H]2/C(=C/C=C3\C[C@@H](O)CC[C@@H]3C)CCC[C@]12C` gave DT40 TDP1 no CPT 17µM* and DT40 TDP1 CPT inconclusive.
Screening COc1cc([N+](=O)[O-])ccc1-c1ccc(/C=C2\C(=O)ON=C2c2ccccc2)o1 returned HT1080 IDH1KD tx -2%, IL1B secr inh 25, DT40 TDP1 no CPT 9.2µM*, DT40 TDP1 CPT 12µM* and HT1080NT lethal -3%.
CC(C)OCCCNC(=O)c1ccc2c(c1)NC(=O)c1ccccc1S2 was read as HT1080 IDH1KD tx inconclusive, IL1B secr inh 21, DT40 TDP1 no CPT -22%, DT40 TDP1 CPT -29% and HT1080NT lethal -11%.
CC(C)c1ccc(NC(=O)CN2C(=O)COc3ccc(S(=O)(=O)N4CCCCCC4)cc32)cc1 was read as DT40 TDP1 no CPT 3.7µM* and DT40 TDP1 CPT 2.6µM*.
Screening COc1cccc(Nc2nc(C(N)c3ccccc3Cl)cs2)n1 (centres undefined) returned HT1080 IDH1KD tx inconclusive, IL1B secr inh inconclusive, DT40 TDP1 no CPT 15µM*, DT40 TDP1 CPT 21µM* and HT1080NT lethal inconclusive.
`COc1c(-c2ccc(O)c(O)c2)oc2cc(O)cc(O)c2c1=O` gave HT1080 IDH1KD tx -24%, IL1B secr inh 33, DT40 TDP1 no CPT 9.2µM*!, DT40 TDP1 CPT 10µM*! and HT1080NT lethal -9%.
For CC1(C(=O)NCc2ccc(C(F)(F)F)cc2)CCN1Cc1cc2ccccc2o1 (centres undefined) the results were HT1080 IDH1KD tx inconclusive, IL1B secr inh -15, DT40 TDP1 no CPT 18µM*, DT40 TDP1 CPT 21µM* and HT1080NT lethal -18%.
Screening COc1ccccc1CN(C(=O)CNC(=O)c1ccco1)C(C(=O)NCC1CCCO1)c1ccc(OC)c(OC)c1 (centres undefined) returned HT1080 IDH1KD tx 1%, IL1B secr inh 15, DT40 TDP1 no CPT 0%, DT40 TDP1 CPT -3% and HT1080NT lethal -10%.
For Cc1cccc(-c2nn3c(=O)cc(CN4CCN(C(=O)/C=C/c5ccccc5)CC4)nc3s2)c1 the results were DT40 TDP1 no CPT inconclusive and DT40 TDP1 CPT -2%.
COc1ccc(C(=O)CNc2ccccc2CO)cc1 was read as HT1080 IDH1KD tx -11%, IL1B secr inh 21, DT40 TDP1 no CPT -3%, DT40 TDP1 CPT 14% and HT1080NT lethal -4%.
